In the library only some 5.2% were active in any assay of this set; here they are far more common.
Coupling enz: qHTS Assay for Inhibitors of Fructose-1,6-bisphosphate Aldolase from Giardia Lamblia: Coupling assay counterscreen | AID 2472, 2010 | coupling enzyme system counterscreen, AmpLite Red fluorescence | 290,000 compounds, 0.67% hits | activity change, negative = inhibition, % at 58.2 µM, hits read low; in the data active = activity change below about -30%
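Activity here indicates interference with the coupling reaction, not aldolase inhibition. Compounds at 57.5 uM final met coupling enzymes for 10 min at RT; substrate and AmpLite Red detection followed, with a 525/598 nm fluorescence read after 20 min.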
Tau FP inhib: qHTS for Inhibitors of Tau Fibril Formation, Fluorescence Polarization | Microtubule-associated protein tau (Homo sapiens), P10636 | 280,000 compounds, 0.39% hits | Potency, µM (doses to about 57.7 µM), for the others: top-dose activity, negative = inhibition, actives largely listed as inhibitors | K18 P301L tau heparin fibrillization, Alexa594 FP, 6 h; also: potency is read from the fitted curve at half-maximal effect; nearly all actives have a fitted effect of over 55% in size
Target sequence (P10636 561-689 P618L limits assumed): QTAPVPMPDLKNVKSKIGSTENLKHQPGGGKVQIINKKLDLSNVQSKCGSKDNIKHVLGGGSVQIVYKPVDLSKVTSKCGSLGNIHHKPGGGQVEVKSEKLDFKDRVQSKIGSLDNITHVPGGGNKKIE
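Quantitative HTS format: compounds meet 15 uM recombinant K18 P301L tau and Alexa 594-tau tracer in 100 mM sodium acetate pH 7; 20 uM heparin triggers fibrillization at 37 C over 6 hr; FP gives the signal.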
Tau fluor cs: Counterscreen qHTS for Inhibitors of Tau Fibril Formation, Fluorescence Polarization; tau K18 P301L Alexa594 fluorescence, heparin fibrillization; Potency, µM (doses to about 57.7 µM), inactives show at the top dose activity change, negative = decrease; 280,000 compounds, 0.93% hits; also: potency is read from the fitted curve at half-maximal effect; nearly all actives have a fitted effect of over 55% in size
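Human K18 P301L tau (15 uM unlabeled plus 0.24 uM Alexa 594-labeled, final) in 100 mM sodium acetate pH 7 was mixed with compound and 20 uM heparin and incubated 6 hr at 37 C.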
Sfp inh: qHTS Assay for Inhibitors of Bacillus subtilis Sfp phosphopantetheinyl transferase (PPTase). Potency, µM, inactives show largest response in the series, negative = inhibition, usual class: inhibitors. 310,000 compounds, 3.5% hits. AID 1490, 2009. Biochemical Sfp PPTase activity, qHTS;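 also: the enzyme is Sfp with the accession as filed and its product quenches rhodamine fluorescence; potency is read from the fitted curve at half-maximal effect; 0% = enzyme reaction without inhibitor and -100% = no enzyme wells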
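Buffer: 50 mM Hepes-Na pH 7.6, 10 mM MgCl2, 0.01% Nonidet P-40, 0.01% BSA. Enzyme 15 nM, pre-exposed to compound 15 min; substrates then added and fluorescence change tracked over 30 min.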
Tau fibril ThT: qHTS for Inhibitors of Tau Fibril Formation, Thioflavin T Binding | Microtubule-associated protein tau (Homo sapiens), P10636 | recombinant tau K18 P301L, heparin-induced fibrillization, ThT fluorescence | Potency, µM (doses to about 57.4 µM), inactives show at the top dose activity, negative = inhibition, usual class: inhibitors | 270,000 compounds, 2.1% hits; also: potency is read from the fitted curve at half-maximal effect; nearly all actives have a fitted effect of over 55% in size
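Fibril formation assay: tau K18 P301L at 15 uM with trace Alexa 594 label, heparin inducer 20 uM, pH 7 sodium acetate buffer, 37 C for 6 hr; endpoint ThT signal.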
Active calls of the source: *; u = inconclusive; x = no result shown; [ ] = another dose, or the depositor's remark. Unless noted, calls follow the shape of the dose curve; as a rule, active = well fitted curve in the direction sought with a large enough effect; inconclusive = small, poorly fitted or top-dose-only effect, or another doubt; inactive = no such curve, though single readings can be large; an effect the other way counts as inactive or inconclusive. Unless noted, % is scaled to controls: 0 for no effect and ±100 for the full control effect.

SMILES	Coupling enz	Tau FP inhib	Tau fluor cs	Sfp inh	Tau fibril ThT
CSCC[C@H](NC(=O)[C@H](Cc1ccccc1)NC[C@@H](NC[C@@H](N)CS)C(C)C)C(=O)O	2	u	-15%	-24%	25µM*
C/C(CC1CC(COCC(C)C)OC1=O)=N\NC(N)=S (stereo not drawn)	2	-2%	2%	50µM*	3%
CNc1nc(-c2c[nH]c3ccccc23)cs1	-5	u	28µM*[quencher]	56µM*	25µM*
Cc1ccc2ccc3ccc(C)nc3c2n1	-1	x	x	2%	x
COc1ccccc1NC(=O)c1oc2ccccc2c1NC(=O)Cc1cccs1	x	u	u	x	1%
CC(=O)c1ccc(NC(=O)Cn2c(=O)c3cccn3c3ccccc32)cc1	x	u	u	x	-8%
FC(F)(F)Oc1ccc(NC(=S)NCCCN2CCOCC2)cc1	0	-1%	-7%	56µM*	-2%
Cc1ccc2[nH]c(CSc3nnc(NC(=O)c4ccc(Cl)cc4)s3)cc(=O)c2c1	x	u	-28%	x	6%
CCN(CC)CCNC(=S)Nc1ccc(F)cc1	3	-2%	-5%	28µM*	2%
CCOC(=O)N1CCc2c(sc(N)c2C#N)C1	-6	-10%	-22%	56µM*	u
COc1cccc(C=NCCNC(=O)c2nonc2N)c1O	-4	-3%	-6%	45µM*	u
CC1=C(C(=O)OCC(C)C)C2(O)C(=O)c3ccccc3C2(O)N1 (stereo not drawn)	0	u	-10%	-18%	7.9µM*
COc1cccc(OCCNc2cc(Cl)ccc2[N+](=O)[O-])c1	-11	-4%	-30%	2%	8.9µM*
Cc1c(-c2ccccc2)n(-c2ccc(Cl)cc2)c2nc3c(c(=O)n(C)c(=O)n3C)n12	x	-3%	7%	x	-1%
O=C(/C=C/c1cccs1)N1CCN(c2ccc(O)cc2)CC1	-6	3%	-17%	45µM*	u
CCc1cc(=S)n2c([nH]c3ccccc32)c1C#N	3	-11%	u	45µM*	u
Cc1cc(C)c(S(=O)(=O)/N=C2/C=C(Sc3ncn[nH]3)C(=O)c3ccccc32)cc1C	-96*	-1%	4%	1µM*	3%
C=C1CC[C@H](O)C/C1=C/C=C1\CCC[C@]2(C)[C@H]1CC[C@H]2[C@@H](C)/C=C\[C@@H](C)C(C)C	-6	x	x	u	x
COc1ccc(C(=O)NC(=S)SCC(=O)O)cc1	0	u	-16%	50µM*	u
NC(=O)c1ncn([C@@H]2O[C@H](CO)[C@@H](O)[C@H]2O)c1N	4	x	x	-19%	x
O=C(CSc1nc2ccccc2[nH]1)Nc1ccc2c(c1)OCCO2	2	-1%	-12%	13%	u
O=C(Nc1cccc(F)c1)N1CCC2(CCNCC2)CC1	0	x	x	12%	x
O=C(CCn1nnc2ccccc21)Nc1nnc(Cc2ccccc2)s1	7	-18%	-25%	50µM*	u
CCOc1ccc(CNC(=O)c2sc3ncnc(N(C)C4CCCCC4)c3c2C)cc1	x	-5%	-27%	x	u
C/C(=N/NC(=O)c1ccccn1)c1ccncc1	3	x	x	56µM*	x
SMILES	Coupling enz	Tau FP inhib	Tau fluor cs	Sfp inh	Tau fibril ThT
COC(=O)CCCC1=CC2=C(c3ccccc3)C(=O)C(C)(OC(=O)C3CCCC3)C(=O)C2=CN1Cc1ccccc1 (stereo not drawn)	-3	-5%[11.6 µM]	-8%[11.6 µM]	-4%	-15%[11.5 µM]
COc1ccc(NC(=S)Nc2nc(CC(=O)Nc3ccccc3OC)cs2)cc1	-1	-8%	13µM*[quencher]	-11%	-17%
CCOC(=O)Nc1sc2c(c1C(=O)OCC)CCC2	1	1%	-16%	40µM*	u
C=Cc1ccc(Cn2c(C(=O)O)c(CNCc3cc(OC)ccc3OC)c3ccc(C)cc32)cc1	x	8%	-7%	x	-10%
O=C(O)CSc1nnc2c(n1)[nH]c1ccccc12	1	6%	4%	50µM*	-15%
Cc1ccc(S(=O)(=O)N2CCCCC2C(=O)N2CCN(C)CC2)cc1 (stereo not drawn)	5	u	-21%	-13%	16µM*
Nc1nc(=S)c2ncn(C3CCCC3)c2[nH]1	-2	2%	-12%	13µM*	-10%
O=C(Cc1ccccc1[N+](=O)[O-])NCc1ccco1	-17	-4%	-5%	50µM*	2%
Cc1ccc(CNc2ccc3c(c2)OCO3)c(C)c1	-37*	u	u	u	13µM*
Cc1cc(C(=O)N/N=C/c2c(C)[nH]c3ccccc23)n[nH]1	-1	u	u	11%	x
CSc1nnc(-c2ccccc2SC)o1	0	-6%	2%	u	3%
Cc1cc(C)c(C(=O)CSc2nnc(N)s2)cc1C	0	3%	-12%	6%	-8%
COc1cccc(NC(=O)C2CCN(S(=O)(=O)c3c(C)noc3C)CC2)c1	x	-1%	-6%	x	-2%
COc1cc(Cl)c(NS(=O)(=O)c2ccc(-c3cnc(C4CC4)o3)cc2)c(OC)c1	x	10%	u	x	-13%
Cc1nn2c(nc1=O)NNC2(C)C(C)(C)C (stereo not drawn)	0	-7%	-15%	35µM*	-19%
CC1=Nc2cc(C(=O)NC3CCCCC3)ccc2Sc2ccc(Cl)cc21	x	6%	-9%	x	-9%
COCCn1c(=O)c(C)nc2cnc(N3CCOCC3)nc21	1	x	x	21%	x
CCN(CC)c1ccc(NC(=O)COC(=O)C23CCC(=O)N2c2ccccc2S3)cc1 (stereo not drawn)	-32*	u	-20%	63µM*	-11%
O=Cc1ccc(N2CCCC2)o1	0	4%	-3%	21%	-3%

Source: PubChem BioAssay
